The whole screen tested about 360,000 compounds, of which about 5,000 (1.4%) were called active. The entries come from a sample that favours actives as a whole. A number with no mark means an inactive call.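 How the source made its calls: active means inhibition of 50% or more, scaled per plate between neutral and stimulator controls; inactive means the rest.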
test: mitochondrial permeability transition pore inhibitors, primary screen, biochemical, isolated mouse mitochondria, absorbance (AID 602449); conditions: Ca2+ swelling absorbance, 30 min, at 10 µM, active compounds read high;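 further: 0% = DMSO wells given calcium and 100% = 1 mM EGTA wells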

SMILES	inhibition
Cc1c(NC(=S)Nc2ccccc2)c(=O)n(-c2ccccc2)n1C	0.8%
CCCOc1ccc(Cc2c(Cl)nc(SC)nc2NC)cc1	95.3% (active)
COc1ccc(CCNC(=O)CN2C(=O)COc3ccc(S(=O)(=O)N4CCCC4)cc32)cc1OC	0.6%
COc1ccc(CNC(=O)C(=O)N2CCC3(CC2)OCCN3S(=O)(=O)c2ccc(C)cc2)cc1	0.1%
N/C(=N\OC(=O)CCCC(=O)O)c1ncc(C(F)(F)F)cc1Cl	-0.2%
Fc1cccc(Cc2c(-c3cccc(Cl)c3)nc3ccc(Br)cn23)c1	2.5%
C/C(=N\Nc1ccc(S(N)(=O)=O)cc1[N+](=O)[O-])c1cccs1	2.3%
COc1ccc(C2(C)ON(c3ccccc3C(F)(F)F)C2=O)cc1 (configuration not stated)	-1.7%
COc1ccc(/C=C(/CC(=O)Nc2ccc(C)cc2)c2nc3ccccc3s2)cc1	52.2% (active)
Cn1nc(C(F)(F)F)c(C(=O)Nc2cccc(C(F)(F)F)c2)c1SCc1ccc(Cl)cc1	71.2% (active)
Cc1ccc2cc(CN(c3ccc(C)c(C)c3)S(C)(=O)=O)c(=O)[nH]c2c1	-0.6%
COCCN1C(=O)C(=O)/C(=C(/O)c2ccc(S(=O)(=O)N3CCCCC3)cc2)C1c1ccc(OC)c(OC)c1 (configuration not stated)	-0.3%
O=C(CSc1ccc(C(F)(F)F)cc1[N+](=O)[O-])NCCOc1ccccc1	18%
CC1(C)CCSC(/C=C/c2ccccc2)=N1	1.3%
C/C(=N\Nc1nc2ccccc2[nH]1)c1cccs1	1.1%
COc1ccc(NC(=O)COC(=O)C2COc3ccccc3O2)cc1 (configuration not stated)	-0.6%
COc1ccc(CNS(=O)(=O)c2cc(-c3cc(C)no3)ccc2C(C)C)cc1	-0.4%
N#Cc1c(NC(=O)CCCl)sc2c1CCCCC2	0.2%
CC(C)OCCCNc1ncnc2c1[nH]c1ccc(F)cc12	88.4% (active)
CCc1cc2c(NC3CCCC3)ncnc2s1	87.6% (active)
CCOc1cc(-c2noc(CCCC(=O)NC3CCCCC3)n2)ccc1OC	0.3%
CCNS(=O)(=O)c1ccc(NC(=O)Nc2cccc(C(F)(F)F)c2)cc1	93.6% (active)
Cc1cccc(NC(=S)N2CCC(c3nc4ccccc4s3)CC2)c1	3%
Cc1cc(C)c(NC(=O)CSc2nc3ccncc3[nH]2)c(C)c1	-1.3%

SMILES	inhibition
COc1ccc(NC(=S)NCc2cccs2)c(OC)c1	2.2%
O=C1c2ccccc2[C@@H]2C[C@@H](O)[C@H](Nc3ccccc3Cl)CCN12	-0.5%
CCc1ccc(Nc2n[n+](-c3ccccc3)c(-c3cccc(Cl)c3Cl)s2)cc1	57.1% (active)
Cc1ccc(C(=O)NC2CCN(C(=O)Nc3ccc(F)cc3)CC2)cc1	-0.9%
CC(=O)OC(COc1ccc(F)cc1)Cn1cnc2ccccc21 (configuration not stated)	0.4%
CN(CC(=O)Nc1ccc(S(=O)(=O)N2CCCC2)cc1)Cc1ccc(Cl)c(Cl)c1	3.3%
Cc1cc(C)c(SCCc2ccncc2)c(C)c1	90.9% (active)
O=C(NNC(=O)c1ccc(-n2cncn2)c([N+](=O)[O-])c1)c1ccccc1	-2.8%
CC1=C(C(=O)NC2CC(C)(C)Cc3c2cnn3-c2ccc(C)cc2)OCCO1 (configuration not stated)	-0.2%
CCOc1cc(CNn2c(C)nnc2SCC(=O)NC(C)(C)C)ccc1OCC(=O)NC(C)(C)C	-1.3%
COc1ccc(C(=O)O)cc1S(=O)(=O)NC1CCN(Cc2ccccc2)CC1	-1%
COC(=O)Nc1nc2ccc(Sc3ccccc3)cc2[nH]1	1.2%
NNC(=O)COc1ccc(C2SCCS2)cc1	-1%
COc1ccc(S(=O)(=O)N2CCCCC2)cc1C(=O)NC1CCS(=O)(=O)C1 (configuration not stated)	0.2%
CC(=O)C1C(c2ccc(Cl)cc2)c2c(n[nH]c2C)CC1(C)O (configuration not stated)	1.5%
Cc1ccc(S(=O)(=O)N(Cc2ccccc2)c2ccccn2)cc1[N+](=O)[O-]	0.2%
O=C(COC(=O)c1ccc(NS(=O)(=O)c2cccs2)cc1O)Nc1ccc(F)cc1	4.7%
O=C(Nc1cc(S(=O)(=O)N2CCCCC2)ccc1Cl)C1COc2ccccc2O1 (configuration not stated)	-0.4%
COc1ccc(C)cc1Nc1n[n+](-c2ccccc2)c(-c2cccc(Cl)c2Cl)s1	1.4%
O=C(Nc1ccc(Cl)cc1)Nc1ccc(Oc2cccnc2)nc1	82.5% (active)
CCC(C)NC(=O)N[C@@H](CCSC)C(=O)O (some centres not stated)	-0.7%
Cn1c(-c2sccc2OCc2cccc(C(F)(F)F)c2)n[nH]c1=S	0.2%
Cc1c(NC(=O)c2coc(=O)c(Br)c2)c(=O)n(-c2ccccc2)n1C	0.9%

From PubChem BioAssay AID602449 (Sanford-Burnham Center for Chemical Genomics, 2012)
